Among the targets are dAsCas12a S542R (Acidaminococcus sp., UniProt U2UMQ6 1-1307, S542R;D908A;E993A;D1235A); d-enCas12a (Acidaminococcus sp., UniProt U2UMQ6 1-1307, E174R;S542R;K548R;D908A;E993A;D1235A); d-enCas12a-Ultra (Acidaminococcus sp., UniProt U2UMQ6 1-1307, E174R;S542R;K548R;M537R;F870L;D908A;E993A;D1235A).
Experiment in all cases: Spec-seq (native PAGE EMSA with sequencing of bound and unbound); 25 mM Tris-HCl pH 7.4, 150 mM KCl, 5 mM MgCl2, 10% glycerol, 1 mM DTT, 40 ng/uL salmon sperm DNA; 400 nM Cas12a, 480 nM crRNA, 50 nM library, 37 C 1 h; native PAGE at room temperature; high values mean tight binding
Conditions in all cases: protein: recombinant
(In general: In EMSA bound probe runs differently from free probe, usually more slowly.)
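Note: relative affinity from the bound to unbound sequence frequency ratio in Spec-seq.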

B1: TAGG (dsDNA)
DNA 1: GCTATCTAGTGCTCAGTACGCACTGTAGGAGGAAACTTCTGGCAGGACCAGGTCATGAGATCGGAAGAGCACACGTCTGAACTCCAGTCA
DNA 2: TGACTGGAGTTCAGACGTGTGCTCTTCCGATCTCATGACCTGGTCCTGCCAGAAGTTTCCTCCTACAGTGCGTACTGAGCACTAGATAGC
RNA: AAUUUCUACUCUUGUAGAUAGGAAACUUCUGGCAGGACC
Take B1: the binding signal with dAsCas12a S542R was -8.66 lnKA; in the test with d-enCas12a, -5.6 lnKA; with d-enCas12a-Ultra, -3.37 lnKA.

B2: TGAT (dsDNA)
DNA 1: GCTATCTAGTGCTCAGTACGCACTGTGATAGGAAACTTCTGGCAGGACCAGGTCATGAGATCGGAAGAGCACACGTCTGAACTCCAGTCA
DNA 2: TGACTGGAGTTCAGACGTGTGCTCTTCCGATCTCATGACCTGGTCCTGCCAGAAGTTTCCTATCACAGTGCGTACTGAGCACTAGATAGC
RNA: AAUUUCUACUCUUGUAGAUAGGAAACUUCUGGCAGGACC
Take B2: the binding signal was -8.47 lnKA with dAsCas12a S542R, -5.85 lnKA in the test with d-enCas12a and -3.37 lnKA in the test with d-enCas12a-Ultra.

B3: TCAG (dsDNA)
DNA 1: GCTATCTAGTGCTCAGTACGCACTGTCAGAGGAAACTTCTGGCAGGACCAGGTCATGAGATCGGAAGAGCACACGTCTGAACTCCAGTCA
DNA 2: TGACTGGAGTTCAGACGTGTGCTCTTCCGATCTCATGACCTGGTCCTGCCAGAAGTTTCCTCTGACAGTGCGTACTGAGCACTAGATAGC
RNA: AAUUUCUACUCUUGUAGAUAGGAAACUUCUGGCAGGACC
For B3, the binding signal with dAsCas12a S542R is -7.87 lnKA; in the test with d-enCas12a, -5.78 lnKA; with d-enCas12a-Ultra, -3.45 lnKA.

B4: TGCG (dsDNA)
DNA 1: GCTATCTAGTGCTCAGTACGCACTGTGCGAGGAAACTTCTGGCAGGACCAGGTCATGAGATCGGAAGAGCACACGTCTGAACTCCAGTCA
DNA 2: TGACTGGAGTTCAGACGTGTGCTCTTCCGATCTCATGACCTGGTCCTGCCAGAAGTTTCCTCGCACAGTGCGTACTGAGCACTAGATAGC
RNA: AAUUUCUACUCUUGUAGAUAGGAAACUUCUGGCAGGACC
Turning to B4, the binding signal was -8.2 lnKA with dAsCas12a S542R, -3.38 lnKA with d-enCas12a and -0.977 lnKA with d-enCas12a-Ultra.

B5: AAGC (dsDNA)
DNA 1: GCTATCTAGTGCTCAGTACGCACTGAAGCAGGAAACTTCTGGCAGGACCAGGTCATGAGATCGGAAGAGCACACGTCTGAACTCCAGTCA
DNA 2: TGACTGGAGTTCAGACGTGTGCTCTTCCGATCTCATGACCTGGTCCTGCCAGAAGTTTCCTGCTTCAGTGCGTACTGAGCACTAGATAGC
RNA: AAUUUCUACUCUUGUAGAUAGGAAACUUCUGGCAGGACC
Consider B5, for which the binding signal was -5.85 lnKA with d-enCas12a and -3.34 lnKA in the test with d-enCas12a-Ultra.

B6: TAGT (dsDNA)
DNA 1: GCTATCTAGTGCTCAGTACGCACTGTAGTAGGAAACTTCTGGCAGGACCAGGTCATGAGATCGGAAGAGCACACGTCTGAACTCCAGTCA
DNA 2: TGACTGGAGTTCAGACGTGTGCTCTTCCGATCTCATGACCTGGTCCTGCCAGAAGTTTCCTACTACAGTGCGTACTGAGCACTAGATAGC
RNA: AAUUUCUACUCUUGUAGAUAGGAAACUUCUGGCAGGACC
In the case of B6, the binding signal with dAsCas12a S542R is -8.48 lnKA; in the test with d-enCas12a, -5.67 lnKA; in the test with d-enCas12a-Ultra, -3.31 lnKA.

B7: TCAT (dsDNA)
DNA 1: GCTATCTAGTGCTCAGTACGCACTGTCATAGGAAACTTCTGGCAGGACCAGGTCATGAGATCGGAAGAGCACACGTCTGAACTCCAGTCA
DNA 2: TGACTGGAGTTCAGACGTGTGCTCTTCCGATCTCATGACCTGGTCCTGCCAGAAGTTTCCTATGACAGTGCGTACTGAGCACTAGATAGC
RNA: AAUUUCUACUCUUGUAGAUAGGAAACUUCUGGCAGGACC
For the molecule B7, the figures for the binding signal in the test with dAsCas12a S542R, with d-enCas12a and in the test with d-enCas12a-Ultra were -8.4 lnKA, -5.72 lnKA and -3.42 lnKA, respectively.

B8: TGGC (dsDNA)
DNA 1: GCTATCTAGTGCTCAGTACGCACTGTGGCAGGAAACTTCTGGCAGGACCAGGTCATGAGATCGGAAGAGCACACGTCTGAACTCCAGTCA
DNA 2: TGACTGGAGTTCAGACGTGTGCTCTTCCGATCTCATGACCTGGTCCTGCCAGAAGTTTCCTGCCACAGTGCGTACTGAGCACTAGATAGC
RNA: AAUUUCUACUCUUGUAGAUAGGAAACUUCUGGCAGGACC
For the molecule B8, the results for the binding signal in the test with dAsCas12a S542R, in the test with d-enCas12a and with d-enCas12a-Ultra were -8.19 lnKA, -5.4 lnKA and -3.03 lnKA, respectively.

B9: GTAC (dsDNA)
DNA 1: GCTATCTAGTGCTCAGTACGCACTGGTACAGGAAACTTCTGGCAGGACCAGGTCATGAGATCGGAAGAGCACACGTCTGAACTCCAGTCA
DNA 2: TGACTGGAGTTCAGACGTGTGCTCTTCCGATCTCATGACCTGGTCCTGCCAGAAGTTTCCTGTACCAGTGCGTACTGAGCACTAGATAGC
RNA: AAUUUCUACUCUUGUAGAUAGGAAACUUCUGGCAGGACC
B9: the binding signal with d-enCas12a was -5 lnKA; in the test with d-enCas12a-Ultra, -1.95 lnKA.

B10: GCGG (dsDNA)
DNA 1: GCTATCTAGTGCTCAGTACGCACTGGCGGAGGAAACTTCTGGCAGGACCAGGTCATGAGATCGGAAGAGCACACGTCTGAACTCCAGTCA
DNA 2: TGACTGGAGTTCAGACGTGTGCTCTTCCGATCTCATGACCTGGTCCTGCCAGAAGTTTCCTCCGCCAGTGCGTACTGAGCACTAGATAGC
RNA: AAUUUCUACUCUUGUAGAUAGGAAACUUCUGGCAGGACC
Take B10: the binding signal in the test with d-enCas12a was -5.85 lnKA; with d-enCas12a-Ultra, -3.63 lnKA.

B11: TGAG (dsDNA)
DNA 1: GCTATCTAGTGCTCAGTACGCACTGTGAGAGGAAACTTCTGGCAGGACCAGGTCATGAGATCGGAAGAGCACACGTCTGAACTCCAGTCA
DNA 2: TGACTGGAGTTCAGACGTGTGCTCTTCCGATCTCATGACCTGGTCCTGCCAGAAGTTTCCTCTCACAGTGCGTACTGAGCACTAGATAGC
RNA: AAUUUCUACUCUUGUAGAUAGGAAACUUCUGGCAGGACC
Take B11: the binding signal with dAsCas12a S542R was -8.4 lnKA; in the test with d-enCas12a it was -5.65 lnKA; in the test with d-enCas12a-Ultra it was -3.4 lnKA.

B12: TGCT (dsDNA)
DNA 1: GCTATCTAGTGCTCAGTACGCACTGTGCTAGGAAACTTCTGGCAGGACCAGGTCATGAGATCGGAAGAGCACACGTCTGAACTCCAGTCA
DNA 2: TGACTGGAGTTCAGACGTGTGCTCTTCCGATCTCATGACCTGGTCCTGCCAGAAGTTTCCTAGCACAGTGCGTACTGAGCACTAGATAGC
RNA: AAUUUCUACUCUUGUAGAUAGGAAACUUCUGGCAGGACC
B12: the binding signal is -8.2 lnKA with dAsCas12a S542R, -4 lnKA with d-enCas12a and -1.2 lnKA with d-enCas12a-Ultra.

B13: TGAC (dsDNA)
DNA 1: GCTATCTAGTGCTCAGTACGCACTGTGACAGGAAACTTCTGGCAGGACCAGGTCATGAGATCGGAAGAGCACACGTCTGAACTCCAGTCA
DNA 2: TGACTGGAGTTCAGACGTGTGCTCTTCCGATCTCATGACCTGGTCCTGCCAGAAGTTTCCTGTCACAGTGCGTACTGAGCACTAGATAGC
RNA: AAUUUCUACUCUUGUAGAUAGGAAACUUCUGGCAGGACC
On to B13, for which the binding signal with dAsCas12a S542R was -8.67 lnKA; in the test with d-enCas12a, -5.25 lnKA; with d-enCas12a-Ultra it was -2.74 lnKA.

B14: TGGG (dsDNA)
DNA 1: GCTATCTAGTGCTCAGTACGCACTGTGGGAGGAAACTTCTGGCAGGACCAGGTCATGAGATCGGAAGAGCACACGTCTGAACTCCAGTCA
DNA 2: TGACTGGAGTTCAGACGTGTGCTCTTCCGATCTCATGACCTGGTCCTGCCAGAAGTTTCCTCCCACAGTGCGTACTGAGCACTAGATAGC
RNA: AAUUUCUACUCUUGUAGAUAGGAAACUUCUGGCAGGACC
As for B14, the binding signal with dAsCas12a S542R was -8.57 lnKA; in the test with d-enCas12a, -5.93 lnKA; with d-enCas12a-Ultra it was -3.42 lnKA.

B15: ACGC (dsDNA)
DNA 1: GCTATCTAGTGCTCAGTACGCACTGACGCAGGAAACTTCTGGCAGGACCAGGTCATGAGATCGGAAGAGCACACGTCTGAACTCCAGTCA
DNA 2: TGACTGGAGTTCAGACGTGTGCTCTTCCGATCTCATGACCTGGTCCTGCCAGAAGTTTCCTGCGTCAGTGCGTACTGAGCACTAGATAGC
RNA: AAUUUCUACUCUUGUAGAUAGGAAACUUCUGGCAGGACC
As to B15, the figures for the binding signal in the test with d-enCas12a and in the test with d-enCas12a-Ultra were -5.66 lnKA and -3.42 lnKA, respectively.

The values are drawn from PMC8222333, “AsCas12a ultra nuclease facilitates the rapid generation of therapeutic cell medicines”.
